H9c2 protect = modulators protecting cardiomyocytes from myocardial damage. protection from H2O2 cell death, % at 20 µM. hit rate 0.63% among 360,000. H9c2 cardiomyocytes, H2O2 injury protection, ATPLite, 2 h;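 active = compounds giving at least 50% protection of heart cells from peroxide-induced death in the single-dose screen, raw or plate-pattern-corrected value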;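 note: 0% = DMSO wells with peroxide and 100% = DMSO wells without peroxide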
GalR3 antag = blocks the human galanin receptor 3 | O60755 | HEK293 GalR3-CNG cAMP membrane potential fluorescence; galR3 body fused to GalR1 C-terminus | inhibition, % at 3 µM | hit rate 0.44% among 360,000 | AID 651719;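 active = inhibition above the screen-wide average plus 3 SD, cut at about 13% in these data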;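 note: forskolin and galanin both at EC90 stimulate the cells; cAMP rise reported by CNG channel membrane potential dye signal; 0% = forskolin plus galanin with DMSO and 100% = forskolin alone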
SMARCA2 activ = activators of SMARCA2 function; AID 652017; hit rate 1% among 370,000; activation, % at 9.1 µM; MG213 cells, MMTV-luciferase reporter, dexamethasone, overnight; in the data active = activation above about 7.8%;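 note: 0% = vehicle wells and 100% = reference activator wells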
Gli-Sufu antag = Gli-Sufu pathway antagonism; Sufu-KO-LIGHT fibroblasts, Gli luciferase reporter luminescence; inhibition, % at 5 µM; hit rate 0.74% among 340,000; AID 588413;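 active = inhibition above about 55%, limit read from the data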;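 note: 0% = DMSO-treated cells and 100% = wells with medium but no cells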
GAA850 FXN act = activators of GAA850 frataxin (FXN) promoter; hit rate 0.56% among 360,000; AID 540364; activation, % at 6 µM; HEK293 lucGAA850 FXN promoter luciferase reporter, 24 h; percent of 10 µM SAHA response;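 active = activation above the average of all compounds screened plus 3 SD, cutoff fixed separately per campaign, cut at about 7.5% in these data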;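 note: 0% = DMSO wells and 100% = 10 µM SAHA wells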
NR2F2 inh = NR2F2 (human) inhibition, primary screen; P24468; inhibition, % at 8.6 µM; HEK293T NGFI-A luciferase reporter, luminescence; hit rate 0.7% among 370,000;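 active = inhibition above a per-plate cutoff, mean inhibition of test wells between control levels plus 3 SD, cut at about 38% in these data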;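 note: cells cotransfected with COUP-TFII expression vector driving the NGFI-A reporter; 0% = median of COUP-TF2 test wells and 100% = reporter-only cells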
Target sequence (P24468 whole entry, looked up): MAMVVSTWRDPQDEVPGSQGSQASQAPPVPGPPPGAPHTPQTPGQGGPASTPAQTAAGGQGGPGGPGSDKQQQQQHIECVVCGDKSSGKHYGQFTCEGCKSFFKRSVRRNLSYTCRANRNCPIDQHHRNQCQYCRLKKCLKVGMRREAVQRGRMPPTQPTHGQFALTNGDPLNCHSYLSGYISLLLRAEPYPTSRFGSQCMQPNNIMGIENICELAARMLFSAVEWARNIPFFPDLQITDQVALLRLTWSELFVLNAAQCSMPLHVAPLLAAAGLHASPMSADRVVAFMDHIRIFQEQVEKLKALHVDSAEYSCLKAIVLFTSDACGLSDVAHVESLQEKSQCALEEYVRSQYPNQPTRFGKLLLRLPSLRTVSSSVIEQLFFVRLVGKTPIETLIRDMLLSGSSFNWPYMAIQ
GAA30 counter = activates GAA30 frataxin promoter, counter-screen for GAA850 activators; activation, % at 6 µM; AID 588350; shares compounds with GAA850 FXN act; HEK293 lucGAA30 FXN promoter luciferase, 24 h; DMSO = 0%, 5 µM ipriflavone = 100%; hit rate 66% among 1,900;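 active = mean activation above the mean of solvent-only control wells plus 3 SD, cut at about 22% in these data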;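 note: counterscreen of GAA850 promoter hits where activity marks nonselective or luminescence artifacts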
FXN GAA850 conf = confirmation of GAA850 frataxin (FXN) promoter activators; shares compounds with GAA850 FXN act; HEK293 lucGAA850 FXN promoter luciferase reporter, 24 h; 100% = activation by SAHA; activation, % at 6 µM; hit rate 86% among 1,900; AID 588351;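 active = mean activation above a set limit taken from the primary screen, cut at about 8% in these data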;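 note: 0% = DMSO wells and 100% = 10 µM SAHA wells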
Starred values were filed as active, the others as inactive; . = no result given. The list is not random: actives were taken first. Their share in the collection is about 3.4%.

SMILES	H9c2 protect	GalR3 antag	SMARCA2 activ	Gli-Sufu antag	GAA850 FXN act	NR2F2 inh	GAA30 counter	FXN GAA850 conf
Cc1cccc(-n2cc(-c3ccccc3)c3c(=O)[nH]cnc32)c1	-2	-10	-2	3	8.9*	1	23*	11*
COc1ccc2oc(=O)c(-c3csc(Nc4ccc(O)cc4)n3)cc2c1	41	3	-2	16	19*	-27	79*	24*
COc1ccccc1CNc1nc(NCc2ccccc2)nc2ccsc12	-18	-6	-9	.	-2	2	.	.
COc1ccc(-c2cc(C(=O)N3CCCC3)no2)cc1OC	1	-6	5	-50	3	-45	.	.
Cc1ccc(NC(=O)C2Cc3ccccc3C(=O)O2)cc1 (stereo not drawn)	-4	5	-1	-28	8.3*	-24	86*	33*
CC(=O)N1CCN(c2ccc(NC(=O)c3ccc([N+](=O)[O-])o3)cc2Cl)CC1	-25	-7	2	27	7.7*	-20	41*	28*
Cc1c(C(=O)NCc2cccnc2)sc2nc(-c3ccccc3)cn12	14	.	2	-24	5	-37	.	.
COc1ccc(C(=O)Nc2ccccc2C(=O)N/N=C/c2ccccn2)cc1OC	-16	-1	3	45	10*	-10	-110	-32
Cc1ccc(NC(=O)N2CCCCCC2)cc1	2	2	2	-42	6	-47	.	.
O=C(Nc1ccc(Br)cc1)O[C@@H]1CC[C@@]23CCCN2C(=O)CCC[C@H]3C1	.	.	.	.	.	7	.	.
COc1ccccc1-c1nnc2n1N=C(c1ccc3c(c1)OCO3)CS2	.	.	3	.	.	-80	.	.
COc1nc(N(C#N)CC(N)=O)nc(N2CCCC2)n1	-3	-6	5	2	12*	-14	16	18*
COc1ccc(CCN(C)c2ccc(S(=O)(=O)N3CCCC3)cn2)cc1OC	-13	4	-1	36	4	8	.	.
CC(C)=CC(=O)NCCc1ccccc1	2	-3	5	-45	15*	-29	75*	20*
COc1ccccc1N1CCN(C(=O)/C=C/c2ccco2)CC1	0	-3	0	-13	3	6	.	.
COc1ccc(C(=O)/C=C/C(=O)N(CC(=O)NC2CCCCC2)Cc2ccccc2OC)c(O)c1	-26	-3	1	9	-1	1	.	.
COc1ccc(S(=O)(=O)N(C)C[C@H]2Oc3ccc(NC(=O)Nc4ccc5c(c4)OCO5)cc3C(=O)N([C@H](C)CO)C[C@@H]2C)cc1	11	-5	1	-1	-2	7	.	.
COc1ccc(Nc2ncnc3ccccc23)cc1	-10	-2	8	-1	-1	-15	.	.
Cc1ccc(NN2C(=O)C=C(c3ccccc3)C2=O)cc1	-6	-7	4	4	10.0*	-8	32*	28*
Cc1cc(C)nc(SCc2csc(-c3ccccc3)n2)n1	-12	-9	3	-98	7.9*	-62	115*	40*
Cc1ccnc(Nc2nc(-c3ccc(O)c(O)c3)cs2)c1	60*	-7	-1	7	17*	-11	91*	42*
COc1ccc([C@@H]2[C@@H]3C(=O)N(C(C)(C)C)C(=O)[C@@H]3[C@]3(CC(C)C)C(=O)N(c4ccccc4)C(=O)N23)cc1	4	-9	1	-6	15*	-14	40*	18*
Cc1ccc(-c2nn(-c3ccccc3)cc2/C=N/NS(=O)(=O)c2ccccc2)cc1	-6	-10	0	-38	8.4*	-30	81*	23*
Cc1cc(N2CCN(C(c3ccnc4ccccc34)c3nnnn3-c3c(C)cccc3C)CC2)c2ccccc2n1 (stereo not drawn)	.	-8	-3	.	.	11	.	.
COc1ccc(-c2cnn3c4c(c(C)nc23)CCN4C(C)C)cc1OC	4	-2	6	-57	9.8*	8	80*	36*
SMILES	H9c2 protect	GalR3 antag	SMARCA2 activ	Gli-Sufu antag	GAA850 FXN act	NR2F2 inh	GAA30 counter	FXN GAA850 conf
c1ccc(CNc2nc(NCc3ccccc3)c3sccc3n2)cc1	-25	-10	-6	.	10*	4	46*	17*
Cc1ccc(OCc2ccc(Br)cc2)c([N+](=O)[O-])n1	.	-9	7	.	.	-43	.	.
Cn1c(=O)c2cc(NC(=O)NCc3ccccc3)ccc2n1C/C=C/c1ccccc1	5	-5	1	.	-5	-10	.	.
COc1cc2c(c(NC(C)=O)c1)N(C(C)=O)CCC2	-1	-6	-1	2	0	3	.	.
Nc1cc2c(cc1Cl)-c1ccc([N+](=O)[O-])cc1C2=NO	-9	-8	-5	8	9.5*	-17	75*	40*
Oc1ccc(-c2csc(Nc3ccccn3)n2)cc1O	49	-10	-1	-18	13*	-55	96*	56*
O=C1c2ccccc2C(=O)N1Nc1ccccc1	-5	-4	1	-26	-1	1	.	.
CC1CCN(S(=O)(=O)c2ccc3ncn(CC(=O)N(C)Cc4ccccc4)c(=O)c3c2)CC1	-7	-5	-5	0	2	5	.	.
Cc1cccnc1Nc1nc(-c2ccc(O)c(O)c2)cs1	65*	3	-3	-7	14*	-42	107*	50*
Cc1ccc(S(=O)(=O)Cn2nnnc2C(C(C)C)N2CCc3ccccc3C2)cc1 (stereo not drawn)	14	.	.	6	10*	.	8	7.7*
COc1ccc(NC(=O)COc2ccc(C)cc2)c([N+](=O)[O-])c1	.	-6	5	-61	.	-19	.	.
CC(C)(C)c1ccc2c(c1)C(=O)c1ccccc1C2=O	-11	-5	4	-104	7.9*	-25	111*	38*
CCN1C(=C(C#N)C#N)C=Cc2cc(C)ccc21	2	-2	-4	1	2	-29	.	.
CC(/C=C/c1ccc(OCc2ccccc2)cc1)=N\O	-6	1	7	-57	7.9*	-23	117*	38*
Cc1ccc(-c2nc(Nc3ccccc3)n[nH]2)cc1	-5	-5	5	-137	7.7*	-55	112*	38*
COc1ccc(CCN(C)c2ccc(S(=O)(=O)N3CCCC3)cc2[N+](=O)[O-])cc1OC	-5	-6	-1	9	9.9*	7	9	11*
S=C(Nc1ccc2nsnc2c1)N1CCCC1	-7	2	3	-8	8.3*	-40	29*	12*
Cc1cc(C)n2nc(-c3ccccc3)cc2n1	-4	-3	3	-44	5	-54	.	.
COc1ccc(-c2cnnc(N/N=C/c3ccc(O)cc3)n2)cc1	-7	3	-1	19	7.6*	-16	68*	36*
